# Results as given in PubChem BioAssay (NCI).
# This is part of a sample that, as a whole, favours compounds with a hit. Of some 83,000 tested, about 20% had one in any assay.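 Interpretation: 100, growth as untreated; towards 0, rising growth inhibition; 0, no net growth; 0 to -100, cell death. Compounds scoring below 10 were considered active.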 Unmarked numbers belong to inactive results. The source made the active and inactive calls.
# What was measured:
# Test in all cases: NCI-60 one-dose screen, 48 h (100 = growth as untreated, 0 = no growth, -100 = all killed)
# SR leukemia = details: 10 µM unless noted
# RPMI-8226 leukemia = details: 10 µM unless noted
# OVCAR-8 ovarian = details: 10 µM unless noted
# OVCAR-5 ovarian = details: 10 µM unless noted
# OVCAR-4 ovarian = details: 10 µM unless noted
# SK-OV-3 ovarian = details: 10 µM unless noted
# IGROV1 ovarian = details: 10 µM unless noted
# OVCAR-3 ovarian = details: 10 µM unless noted
# HS 578T breast = details: 10 µM
# NCI/ADR-RES ovarian = details: 10 µM unless noted
# T-47D breast = details: 10 µM unless noted
# BT-549 breast = details: 10 µM unless noted
# MDA-MB-435 melanoma = details: 10 µM unless noted
# SW-620 colon = details: 10 µM unless noted
# MCF7 breast = details: 10 µM unless noted
# HCT-116 colon = details: 10 µM unless noted
# HCC-2998 colon = details: 10 µM
# KM12 colon = details: 10 µM unless noted
SMILES,growth (SR leukemia),growth (RPMI-8226 leukemia),growth (OVCAR-8 ovarian),growth (OVCAR-5 ovarian),growth (OVCAR-4 ovarian),growth (SK-OV-3 ovarian),growth (IGROV1 ovarian),growth (OVCAR-3 ovarian),growth (HS 578T breast),growth (NCI/ADR-RES ovarian),growth (T-47D breast),growth (BT-549 breast),growth (MDA-MB-435 melanoma),growth (SW-620 colon),growth (MCF7 breast),growth (HCT-116 colon),growth (HCC-2998 colon),growth (KM12 colon)
COC(=O)CCCNc1c(-c2c(O)c(O)cc3c(O)c(-c4c(C)cc5c(-c6nc7ccccn7c6NCCCC(=O)OC)c(O)c(O)cc5c4O)c(C)cc23)nc2ccccn12,24.3%,22.5%,51.4%,119%,98.6%,50.5%,34.8%,64.6%,34.5%,100%,26.1%,16%,20.7%,60.1%,18.2%,7.23% (active),71.6%,31.8%
N#CC1(C#N)C(c2cccs2)NC(c2cccs2)C1(C#N)C#N (configuration not stated),110%,107%,101%,109%,92.7%,99.1%,101%,98.1%,104%,97.6%,91%,101%,107%,108%,90.3%,97.6%,100%,100%
CCCCn1c(C)nc2ccc(Nc3nc(N4CCN(C)CC4)nc4nc[nH]c34)cc21,84%,88.2%,91.8%,95.6%,97.8%,104%,94.1%,99.2%,86.8%,104%,80.3%,97.5%,94.3%,91.8%,83%,75.8%,83.6%,93.6%
c1ccc2c(c1)CCN(NCCN1CCCC1)C2,103%,95.5%,101%,94.7%,106%,84.6%,96.3%,99.9%,85.6%,96.1%,91.4%,99.8%,–,94.8%,96.5%,85.6%,–,100%
COc1cc2nc(Nc3cccc(Cl)c3)nc(N)c2cc1OC,67.4%,35.7%,87.4%,111%,72.7%,114%,64.5%,89.2%,109%,74.1%,84.5%,78.6%,84.7%,83.6%,81.5%,33.7%,-59.3% (active),61.4%
COc1cnc2c(c1)C(=O)c1c-2n(CCCN2CCOCC2)c(=O)c2cc(Cl)ccc12,7.63% (active),9.78% (active),32.8%,69.1%,41.6%,10.7%,43.2%,25.8%,79.2%,19.2%,10%,43.6%,47.5%,21.3%,10.4%,8.51% (active),–,32.7%
CC(N)C(Cc1ccccc1)c1ccc(Cl)cc1 (configuration not stated),67.9%,94.5%,96.1%,80.8%,85.8%,72.5%,94.8%,102%,86.2%,95.7%,75.5%,88.4%,94.1%,88.9%,90.3%,78.8%,84.5%,98.9%
CCN1CCN(c2cc(C)nc(N(CCCNc3ccnc4cc(Cl)ccc34)Cc3cccs3)n2)CC1,-34% (active),-33.6% (active),15.7%,69.8%,30.4%,65.5%,10.3%,-2.11% (active),-22.4% (active),28.5%,-18.7% (active),-20.6% (active),-79.8% (active),-8.17% (active),12.3%,10.8%,-27.2% (active),35.4%
Cc1cc(O)cc(-c2c(-c3ccnc(-c4cccnc4)c3)cnn2C)c1,42.2%,51.1%,73.5%,54.9%,60.9%,69.3%,58.8%,79.4%,58.9%,67.2%,29.3%,75.1%,61.9%,83.4%,43.5%,71.9%,88.2%,68.6%
Clc1ccc2c(NCCNc3nc(N4CCCC4)nc4ccccc34)ccnc2c1,-22.6% (active),-18.2% (active),3.61% (active),23.6%,-7.19% (active),-63.3% (active),3.56% (active),-65.8% (active),19.9%,60.2%,-14% (active),-11.3% (active),-41.3% (active),5.27% (active),28.5%,-63.6% (active),–,10.9%
CC(C)OP(=O)(CCC(=O)c1c[nH]c2ccccc12)OC(C)C,100%,73.5%,91.8%,107%,105%,89%,106%,106%,86.6%,103%,89.5%,117%,–,105%,100%,113%,97.3%,99.9%
COC(=O)[C@]12CC[C@@H](C)[C@H](C)[C@@H]1C1=CC[C@@H]3[C@@]4(C)C(C=O)=C[C@@](C)(COS(C)(=O)=O)C4=CC[C@@]3(C)[C@]1(C)CC2,-15.6% (active),-4.75% (active),-12% (active),-35.9% (active),-61.1% (active),17.1%,-24.1% (active),-85.7% (active),-24.1% (active),-25.4% (active),-10.6% (active),-43.5% (active),-73.8% (active),-85.2% (active),-16.8% (active),-81.2% (active),–,-73% (active)
COc1cnc2c(c1)C(=O)c1c-2n(CCCNC2=NCCS2)c(=O)c2cc(Cl)ccc12,2.52% (active),-31.2% (active),-25.1% (active),4.29% (active),49.5%,20.9%,-57% (active),-67.9% (active),85.8%,-14.5% (active),32.9%,41.6%,7.73% (active),-79.3% (active),-74.9% (active),-87.8% (active),-35.6% (active),-63.2% (active)
CNC(=O)c1cnc(C)nc1-c1cc(C(C)(C)C)c(O)c(C(C)(C)C)c1,85%,77.8%,105%,102%,89.7%,97.5%,103%,116%,106%,110%,99.3%,101%,98.5%,112%,93.4%,96.3%,127%,96.4%
CCc1nc2ccc(Cc3ccc(C(=O)NO)cc3)cc2c(=O)n1CCc1ccccc1,2.05% (active),6.11% (active),-31% (active),1.71% (active),-7.64% (active),-26.9% (active),-56.7% (active),-37.1% (active),14.9%,-17.3% (active),-7.19% (active),-31.2% (active),-73.7% (active),-27.2% (active),4.69% (active),-55% (active),-74.8% (active),-58.9% (active)
C=CCCCC(=O)CCC(=O)OCC1O[C@@H](O[C@@H]2C(O)[C@@H](OC(C)=O)C(C)O[C@H]2O[C@H](CC=C)CCCCC)C(O)[C@@H](OC(=O)/C(C)=C/C)[C@@H]1OC(=O)/C=C/c1ccccc1 (some centres not stated),-12.4% (active),-1.27% (active),42.1%,53.5%,42.4%,40.6%,35.1%,26%,35.9%,49.2%,-5.16% (active),16.7%,9.15% (active),30.6%,17.6%,13.7%,–,22.3%
Cc1cc(C)n(CC(=O)Nc2ccc(-c3nc4ccccc4s3)cc2)n1,99.4%,97.2%,99.7%,105%,97.8%,114%,97.4%,101%,113%,–,93.3%,115%,107%,113%,26.6%,107%,–,100%
